Pf Dd2 growth – qHTS Primary assay for Inhibitors of Plasmodium falciparum Dd2 growth in vitro. AID 1347417, 2020. actives 4.3% (n = 120,000). Potency, µM (highest dose often 28.9 µM), without a hit: at the highest dose activity, negative = inhibition, usual class: inhibitors. P. falciparum Dd2 growth, SYBR Green, 72 h; active = well fitted inhibition curve with a large enough effect;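 also: plate controls were DMSO vehicle for no effect and reference drug for full effect; nearly all actives have a fitted effect of over 65% in size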
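Infected erythrocytes (Dd2, 0.3% parasitemia, 2.5% hematocrit final) are added to compound in RPMI-1640/Albumax II medium, grown 72 h at 37C in low oxygen, then lysed with saponin/Triton-X containing SYBR Green and read by fluorescence.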
Numbers without * were called inactive; i = inactive; [ ] = dose if it differs, or a comment. Only a selection was taken, and hits are over-represented in it overall. Potency is read from the fitted curve at half-maximal effect.

SMILES	Pf Dd2 growth
Cc1ccccc1Cn1c2ccccc2c2cnn(CC(=O)NCc3ccccn3)c(=O)c21	0%
OC1CN(Cc2ccccc2)CCN(Cc2ccc(OC(F)F)cc2)C1 (configuration not stated)	i
COc1ccccc1C(=O)NC[C@H]1Cn2c(-c3ccc4c(c3)OCCO4)cnc2CO1	-1%[44.1 µM]
CCC(C)NC(=O)Cn1c(-c2cccs2)cc2cc(Cl)ccc21 (configuration not stated)	-11%
Cn1nnnc1SCCNCc1ccc(OCc2ccccc2)cc1	i
COCCOc1ccc2c(n1)CCN(C(=O)C1CCCC1)C2	i
Cc1ccc(NC(=O)N[C@H](Cc2ccccc2)C(=O)N2CCOCCNC(=O)CC2)cc1C	i
COc1ccc(-c2cc(-c3c(C)noc3C)c3cncn3c2)cc1OC	7.1µM*
Cc1ccc(NC(=O)C2CCN(S(=O)(=O)c3cccc4nonc34)CC2)cc1C	12%
O=C1Nc2cc(Cl)ccc2C(=O)N2C[C@H](O)C[C@@H]12	10%[44.1 µM]
CN(C)c1ccc(CN[C@H]2C[C@H]3C(=O)NC[C@@H](CCC(=O)NC4CC4)N3C2)cc1	11%[44.1 µM]
CC(C)c1ccccc1Oc1c(C(F)(F)F)oc2c(CN3CCN(C)CC3)c(O)ccc2c1=O	0.32µM*
COc1ccc(F)cc1-c1cccc(COc2ccc3c(cnn3CC[S+](C)(=O)[O-])c2)c1	-29%
CN1CCN(Cc2nc(C3(O)CCN(C)CC3)cs2)CC1	4%[44.1 µM]
Cc1cc(Nc2ccc(F)cc2)nc(-n2nc(C)cc2C)n1	11µM*
CC(C)(C)CN1CCC2(CC1)CN[S+](=O)([O-])c1cccnc1O2	8.9µM*
Cc1c(C)n(Cc2ccccc2)c2ccc(C(=O)N3CCN(c4ccc(F)cc4)CC3)cc12	16%
O=C(COc1ccccc1)Nc1ccc2ncnc(N3CCCCC3)c2c1	i
OC1(c2csc(CN3CCN(c4ccccn4)CC3)n2)CCNCC1	2%[44.1 µM]
O=C(NC1C[C@H]2CC[C@@H](C1)N2C(=O)c1ccc2c(c1)OCO2)c1ccncc1 (some centres not stated)	-24%
COc1cccc(-c2ccccc2NC(=O)C2CCN(Cc3ccc(F)cc3)CC2)c1	7.9µM*
O=C(NCc1ccncc1)C1Cn2cccc2C(=O)N1Cc1ccccc1 (configuration not stated)	i
O=C(NCc1cccnc1)c1nc(-c2ccccc2)c2ccccn12	10µM*
O=C(c1ccc2c(c1)OCO2)N1CCN2C(=O)NC[C@H]2C1	18%[44.1 µM]
COCCN1CCCC(c2[nH]ccc2C(=O)N2CCSCC2)C1 (configuration not stated)	i
SMILES	Pf Dd2 growth
Cc1ncsc1CN1CCCCCNC(=O)CC1c1ccccc1 (configuration not stated)	-2%
CCC(=O)NCCc1sc2nc(-c3ccc(OC)cc3)nn2c1C	-6%
COc1cccc(-c2cc(C(=O)Nc3cc(Cl)ccc3O)on2)c1	1µM*
Cn1c(=O)[nH]cc(CC(=O)N2C[C@H](C3CC3)[C@@H](N)C2)c1=O	-6%
C=Cc1ccc(Cn2c(C(=O)O)c(CNC3CCCCC3)c3ccc(OC)cc32)cc1	11µM*
O=C(COc1ccccc1)N(Cc1cccnc1)c1nc2c(F)cc(F)cc2s1	-8%
Cc1ccc(OCCSc2nc3ccc(NC(=O)COc4ccc(F)cc4)cc3s2)cc1	19%
CC(C)C(=O)Nc1ccc([C@H]2OCC(=O)N(Cc3nccn3C)[C@@H]2CO)cc1	20%[44.1 µM]
O=C(Nc1ccc2c(c1)CN(Cc1ccc3c(c1)OCO3)C(=O)CO2)c1ccc(F)cc1	i
COc1ccc2c(CNCCc3ccco3)c(C(=O)O)n(Cc3ccc(C)cc3)c2c1	i
CC(=O)N1CCC(N2CCC([C@@H]3CNC[C@H]3CO)CC2)CC1	21%
CS(=O)(=O)c1ccc(-c2cnc([C@@H]3COCCN3Cc3ccccc3O)[nH]2)cc1	i
O=C(C1CCCC1)N1CCn2c(nn(-c3ccncc3)c2=O)C1	-7%[44.1 µM]
COc1ccc(NC(=O)Nc2cccn3nc(C(C)C)nc23)cc1	-23%
Cc1ccc(-n2ncc(C(=O)N3CCN(c4ccccn4)CC3)c2C2CCN(C(=O)OC(C)(C)C)CC2)cc1	18%
O=[S+]([O-])(Nc1cccnc1)c1ccc2c(c1)OCCN(Cc1ccccc1F)C2	-18%[44.1 µM]
COCC1(C(=O)N2CCN(C)C3(CCNC(=O)CC3)C2)CC1 (configuration not stated)	-6%
CN1CCN(c2nc3c(S(=O)(=O)c4ccccc4)nnn3c3ccsc23)CC1	11%
CNC(=O)C1(N2CCC[C@H]2C(=O)N2CCOCC2)COC1	1%[44.1 µM]
